Test results reported in PubChem BioAssay (Tox21).
Several values for one entry are separate records, joined by “and”; a condition that tells them apart may be missing. Identical values can stand only once. Results filed as inconclusive are left out. Entries that show only a call come without a potency. Some structures have more than one record in an assay (separate samples or runs), and their calls can disagree. Activity calls are given as the source filed them. Unless noted, the call rests on the fitted dose curve; in most records, active means well fitted curve in the direction sought with a large enough effect in the repeat runs; inconclusive means weak or mixed curves; inactive means no such curve, though single readings can be large; an effect the other way counts as inactive or inconclusive.

Experiments:
[1] = qHTS assay to identify small molecule antagonists of the estrogen receptor alpha (ER-alpha) signaling pathway using the BG1 cell line in the presence of 0.1 nM 17-beta-estradiol - cell viability counter screen (AID 1259241); further: nearly all actives have a fitted effect of over 40% in size; further: potency means the concentration at half of the fitted maximal effect
Procedure, shortened: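 Live-cell protease activity (CellTiter-Fluor fluorescence, 30 min) was read in the same wells after VM7Luc4E2 cells had been exposed to compounds with 0.1 nM 17beta-estradiol for 22 hr at 37C.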

[2] = qHTS assay to identify small molecule antagonists of the androgen receptor (AR) signaling pathway using the MDA cell line in the presence of 0.5 nM R1881 - cell viability counter screen (AID 1259242); further: nearly all actives have a fitted effect of over 45% in size; further: potency means the concentration at half of the fitted maximal effect
Procedure, shortened: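 MDA-kb2 cells (human breast carcinoma, stably carrying MMTV-luciferase reporter) were exposed to compounds with 0.5 nM R1881 (final) for 16 hr at 37C, 0% CO2; viability then read as live-cell protease fluorescence (CellTiter-Fluor, 30 min) in the same wells.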

[3] = target: Estrogen receptor (Homo sapiens) (UniProt P03372); test: qHTS assay to identify small molecule antagonists of the estrogen receptor alpha (ER-alpha) signaling pathway using the BG1 cell line in the presence of 0.1 nM 17-beta-estradiol (AID 1259244); further: nearly all actives have a fitted effect of over 50% in size; further: potency means the concentration at half of the fitted maximal effect
Chain of Estrogen receptor (Homo sapiens) (P03372 whole entry, looked up): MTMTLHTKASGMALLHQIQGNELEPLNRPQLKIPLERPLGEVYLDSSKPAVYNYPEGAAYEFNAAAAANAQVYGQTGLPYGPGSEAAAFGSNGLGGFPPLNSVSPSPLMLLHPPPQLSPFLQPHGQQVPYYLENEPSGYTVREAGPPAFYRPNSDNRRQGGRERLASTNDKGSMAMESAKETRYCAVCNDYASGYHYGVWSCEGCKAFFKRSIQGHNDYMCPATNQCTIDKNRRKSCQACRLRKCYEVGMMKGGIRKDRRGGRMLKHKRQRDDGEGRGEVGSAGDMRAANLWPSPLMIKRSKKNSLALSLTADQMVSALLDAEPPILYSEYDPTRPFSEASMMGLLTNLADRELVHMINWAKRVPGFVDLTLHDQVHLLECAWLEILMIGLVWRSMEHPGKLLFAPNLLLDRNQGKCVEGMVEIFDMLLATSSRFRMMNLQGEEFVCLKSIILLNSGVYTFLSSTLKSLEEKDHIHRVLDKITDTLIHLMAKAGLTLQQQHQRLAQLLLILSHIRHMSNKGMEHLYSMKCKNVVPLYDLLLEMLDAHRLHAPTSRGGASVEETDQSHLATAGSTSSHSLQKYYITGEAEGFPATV
Procedure, shortened: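 VM7Luc4E2 cells (endogenous full-length ER-alpha, stable 4xERE-luciferase) were grown 5 days in phenol red-free medium with charcoal-stripped FBS, then exposed 22 h at 37C to compounds plus 0.1 nM (final) 17beta-estradiol; ONE-Glo luminescence read-out.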

[4] = qHTS assay to identify small molecule phospholipidosis (PLD) inducers (AID 1259344; active means well fitted curve in the direction sought with a large enough effect; an effect the other way counts as inactive or inconclusive)
Procedure, shortened: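 HepG2 cells grown on collagen I take up LipidTOX Red while exposed to compound for 24 h; after fixation they are imaged at 20x and pit metrics are extracted.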

[5] = qHTS assay to identify small molecule HDAC inhibitors - cell viability counter screen (AID 1259365); further: series mostly up to about 92 µM; nearly all actives have a fitted effect of over 50% in size
Procedure, shortened: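 HCT-116 (wild type), 1,500 cells/well, overnight 37C/5% CO2; compound in DMSO 2hr; CellTiter-Glo 30min RT; luminescence read.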

[6] = qHTS assay to identify small molecule agonists of the sonic hedgehog signaling (Shh) pathway - cell viability counter screen (AID 1259366); further: nearly all actives have a fitted effect of over 50% in size; further: potency means the concentration at half of the fitted maximal effect
Procedure, shortened: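 CellTiter-Fluor fluorescence read-out, 1 hr at 37C, added after 23hr compound exposure. Cells: 3T3 Gli1-Luc, an NIH/3T3 clone with stably integrated Gli1-Luc reporter, plated 4hr before compound.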

[7] = qHTS assay to identify small molecule antagonists of the sonic hedgehog signaling (Shh) pathway - cell viability counter screen (AID 1259367); further: nearly all actives have a fitted effect of over 55% in size; further: potency means the concentration at half of the fitted maximal effect
Procedure, shortened: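 After a 4 hr settling period, 3T3 Gli1-Luc cells were treated with DMSO-dissolved chemicals and conditioned medium, kept 24 hr at 37C in 5% CO2, and assayed for viability by CellTiter-Fluor fluorescence following 1 hr reagent incubation.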

[8] = qHTS assay to identify small molecule agonists of the sonic hedgehog signaling (Shh) pathway (AID 1259368; calls by dose curve; further: series mostly up to about 92 µM; nearly all actives have a fitted effect of over 15% in size)
Procedure, shortened: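 NIH/3T3-derived 3T3Gli1-Luc cells carrying a stably integrated Gli1 response element–firefly luciferase reporter were plated, left 4 hr at 37 C, then given compounds in DMSO for 24 hr. Luminescence was read 30 min after adding luciferase reagent.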

[9] = qHTS assay to identify small molecule antagonists of the sonic hedgehog signaling (Shh) pathway (AID 1259369; calls by dose curve; further: nearly all actives have a fitted effect of over 45% in size; further: potency means the concentration at half of the fitted maximal effect)
Procedure, shortened: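 NIH/3T3-derived 3T3Gli1-Luc cells with stably integrated Gli1-Luc reporter were preincubated 4hr at 37 C, then given compounds in DMSO plus Shh conditioned medium and incubated 24hr. Firefly luciferase luminescence read after 30min reagent at room temperature.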

[10] = target: Estrogen receptor beta (Homo sapiens) (UniProt Q92731); test: qHTS assay to identify small molecule agonists of the estrogen receptor beta (ER-beta) signaling pathway (AID 1259377; active means well fitted activation curve with a large enough effect in the signal ratio in the repeat runs, not every such curve was filed as active; the % refers to the signal ratio)
Chain of Estrogen receptor beta (Homo sapiens) (Q92731 whole entry, looked up): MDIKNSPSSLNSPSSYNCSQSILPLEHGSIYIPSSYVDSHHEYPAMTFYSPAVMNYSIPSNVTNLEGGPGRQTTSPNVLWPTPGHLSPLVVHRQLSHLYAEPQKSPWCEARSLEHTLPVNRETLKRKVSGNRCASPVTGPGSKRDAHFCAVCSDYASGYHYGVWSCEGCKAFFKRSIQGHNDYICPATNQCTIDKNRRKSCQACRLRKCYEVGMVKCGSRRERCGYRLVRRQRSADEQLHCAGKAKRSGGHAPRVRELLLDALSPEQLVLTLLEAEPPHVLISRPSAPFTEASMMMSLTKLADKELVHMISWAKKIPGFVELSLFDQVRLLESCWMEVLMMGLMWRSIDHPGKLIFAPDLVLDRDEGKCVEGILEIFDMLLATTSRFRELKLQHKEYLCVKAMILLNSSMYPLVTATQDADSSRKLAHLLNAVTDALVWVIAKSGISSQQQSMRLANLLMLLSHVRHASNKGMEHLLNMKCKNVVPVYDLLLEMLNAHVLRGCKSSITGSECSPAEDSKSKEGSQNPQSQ
Procedure, shortened: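 Beta-lactamase reporter readout: fluorescence of LiveBLAzer B/G FRET substrate after 2 h at room temperature, following 16 h compound treatment of ER-beta-UAS-bla HEK293T cells at 37C in 2% charcoal-stripped FBS medium.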

[11] = target: Estrogen receptor beta (Homo sapiens) (UniProt Q92731); test: qHTS assay to identify small molecule antagonists of the estrogen receptor beta (ER-beta) signaling pathway (AID 1259378; active means well fitted inhibition curve with a large enough effect in the signal ratio in the repeat runs, not every such curve was filed as active; the % refers to the signal ratio; further: potency means the concentration at half of the fitted maximal effect)
Procedure, shortened: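 ER-beta-UAS-bla HEK293T (GripTite) cells in 2% charcoal-stripped FBS medium were preincubated 6 hr at 37C, dosed with compound, then stimulated with 1 nM E2 (final) for 16 hr; beta-lactamase reporter read by B/G FRET fluorescence after 2 hr substrate loading.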

[12] = qHTS assay to identify small molecule agonists of the estrogen receptor beta (ER-beta) signaling pathway - cell viability counter screen (AID 1259380); further: nearly all actives have a fitted effect of over 30% in size; further: potency means the concentration at half of the fitted maximal effect
Procedure, shortened: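 ER-beta-UAS-bla HEK293T cells in medium with 2% charcoal-stripped FBS were preincubated 6 hr at 37C, dosed with compound in DMSO for 16 hr, then after the bla read, CellTiter-Glo was added for 30 min at room temperature; luminescence recorded.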

[13] = qHTS assay to identify small molecule antagonists of the estrogen receptor beta (ER-beta) signaling pathway - cell viability counter screen (AID 1259382); further: nearly all actives have a fitted effect of over 55% in size; further: potency means the concentration at half of the fitted maximal effect
Procedure, shortened: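 ER-beta-UAS-bla HEK293T cells (2,000/well, 2% charcoal-stripped FBS) were pre-incubated 6 hr at 37C, then given compound plus 1nM final 17-beta-estradiol for 16 hr. Viability was read in the same wells by CellTiter-Glo luminescence after 30 min at room temperature.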

[14] = target: Estrogen receptor (Homo sapiens) (UniProt P03372); test: qHTS assay to identify small molecule agonists of the estrogen receptor alpha (ER-alpha) signaling pathway in the presence of an antagonist (AID 1259383; calls by dose curve; further: top concentration of the series differs between compounds; nearly all actives have a fitted effect of over 15% in size)
Procedure, shortened: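 VM7Luc4E2 cells (endogenous full-length ER-alpha, 4×ERE-luciferase) were precultured 5 days in phenol red-free medium with 10% charcoal-stripped FBS, given 10.0nM ICI-182,780 (final), then treated with compounds at 15 concentrations for 22hr at 37C; luminescence read with ONE-Glo.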

[15] = qHTS assay to identify small molecule agonists of the estrogen receptor alpha (ER-alpha) signaling pathway in the presence of an antagonist - cell viability counter screen (AID 1259386); further: nearly all actives have a fitted effect of over 30% in size; further: potency means the concentration at half of the fitted maximal effect
Procedure, shortened: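 VM7Luc4E2 cells (endogenous full-length ER-alpha, 4×ERE-luciferase) were held 5 days in phenol red-free medium with 10% charcoal-stripped FBS, plated, then given 10.0nM ICI-182,780 and compounds at 15 concentrations for 22hr at 37C; viability read by CellTiter-Fluor fluorescence.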

[16] = target: Androgen receptor (Homo sapiens) (UniProt P10275); test: qHTS assay to identify small molecule antagonists of the androgen receptor (AR) signaling pathway using the MDA cell line in the presence of 0.5 nM R1881 (AID 1259243); further: nearly all actives have a fitted effect of over 50% in size; further: potency means the concentration at half of the fitted maximal effect
Chain of Androgen receptor (Homo sapiens) (P10275 whole entry, looked up): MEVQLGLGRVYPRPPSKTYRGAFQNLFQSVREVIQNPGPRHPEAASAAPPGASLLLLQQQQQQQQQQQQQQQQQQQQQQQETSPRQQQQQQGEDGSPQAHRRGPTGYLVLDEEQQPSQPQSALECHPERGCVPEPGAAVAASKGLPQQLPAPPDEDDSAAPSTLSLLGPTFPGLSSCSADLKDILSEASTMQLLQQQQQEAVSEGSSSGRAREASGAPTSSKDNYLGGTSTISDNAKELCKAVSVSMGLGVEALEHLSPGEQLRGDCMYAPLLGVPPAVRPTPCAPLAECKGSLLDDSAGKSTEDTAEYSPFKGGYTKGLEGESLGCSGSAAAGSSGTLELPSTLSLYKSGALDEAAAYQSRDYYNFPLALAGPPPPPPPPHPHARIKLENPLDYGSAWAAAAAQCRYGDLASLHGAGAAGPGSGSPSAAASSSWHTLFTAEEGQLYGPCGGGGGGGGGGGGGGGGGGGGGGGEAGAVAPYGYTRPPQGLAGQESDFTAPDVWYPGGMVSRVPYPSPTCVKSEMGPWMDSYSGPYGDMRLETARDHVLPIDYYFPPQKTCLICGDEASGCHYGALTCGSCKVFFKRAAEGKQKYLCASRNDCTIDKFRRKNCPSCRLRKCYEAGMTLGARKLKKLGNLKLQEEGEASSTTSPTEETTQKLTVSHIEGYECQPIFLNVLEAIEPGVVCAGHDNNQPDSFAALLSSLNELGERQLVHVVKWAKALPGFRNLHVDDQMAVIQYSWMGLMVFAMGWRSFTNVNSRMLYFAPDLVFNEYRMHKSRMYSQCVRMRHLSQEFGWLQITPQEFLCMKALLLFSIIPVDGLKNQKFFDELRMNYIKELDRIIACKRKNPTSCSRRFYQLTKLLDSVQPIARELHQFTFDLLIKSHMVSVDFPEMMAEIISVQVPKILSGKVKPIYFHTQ
Procedure, shortened: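 MDA-kb2 human breast carcinoma cells carrying an MMTV-luciferase reporter (AR- and GR-responsive) were plated, rested 5 hr at 37C, dosed with compounds, then stimulated with 0.5 nM R1881 (final) for 16 hr; luminescence was read after ONE-Glo.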

[17] = qHTS assay to identify small molecule HDAC inhibitors (AID 1259364); further: top concentration of the series differs between compounds; nearly all actives have a fitted effect of over 45% in size
Procedure, shortened: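 Wild-type HCT-116 cells were plated overnight, exposed to compounds for 2 h at 37 °C, then given HDAC-Glo class I/II luminogenic reagent for 30 min at room temperature before luminescence was read.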

[18] = qHTS assay to identify small molecule agonists of the androgen receptor (AR) signaling pathway in the presence of an antagonist - cell viability counter screen (AID 1259379); further: nearly all actives have a fitted effect of over 25% in size; further: potency means the concentration at half of the fitted maximal effect
Procedure, shortened: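 MDA-kb2 human breast carcinoma cells (stable MMTV-luciferase, AR/GR responsive) were seeded 3,000 cells/well, pre-incubated 5 hr at 37C without CO2, then given 3.0uM nilutamide and compounds at 15 concentrations for 16 hr. Viability was read by CellTiter-Fluor fluorescence.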

[19] = qHTS assay to identify small molecule agonists or antagonists of the thyroid stimulating hormone receptor (TSHR) signaling pathway - wild type cell line counter screen (AID 1259384; calls by dose curve)
Procedure, shortened: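 Wild-type HEK293 cells were plated 18 h at 37 C/5% CO2, pin-dosed with compound plus Ro20-1724 medium, held 30 min at room temperature, then given cAMP-d2 and anti-cAMP-cryptate; fluorescence was read after 1 h. Fifteen concentrations, triplicate.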

[20] = target: Thyrotropin receptor (Homo sapiens) (UniProt P16473); test: qHTS assay to identify small molecule antagonists of the thyroid stimulating hormone receptor (TSHR) signaling pathway (AID 1259385; calls by dose curve; further: nearly all actives have a fitted effect of over 20% in size)
Chain of Thyrotropin receptor (Homo sapiens) (P16473 whole entry, looked up): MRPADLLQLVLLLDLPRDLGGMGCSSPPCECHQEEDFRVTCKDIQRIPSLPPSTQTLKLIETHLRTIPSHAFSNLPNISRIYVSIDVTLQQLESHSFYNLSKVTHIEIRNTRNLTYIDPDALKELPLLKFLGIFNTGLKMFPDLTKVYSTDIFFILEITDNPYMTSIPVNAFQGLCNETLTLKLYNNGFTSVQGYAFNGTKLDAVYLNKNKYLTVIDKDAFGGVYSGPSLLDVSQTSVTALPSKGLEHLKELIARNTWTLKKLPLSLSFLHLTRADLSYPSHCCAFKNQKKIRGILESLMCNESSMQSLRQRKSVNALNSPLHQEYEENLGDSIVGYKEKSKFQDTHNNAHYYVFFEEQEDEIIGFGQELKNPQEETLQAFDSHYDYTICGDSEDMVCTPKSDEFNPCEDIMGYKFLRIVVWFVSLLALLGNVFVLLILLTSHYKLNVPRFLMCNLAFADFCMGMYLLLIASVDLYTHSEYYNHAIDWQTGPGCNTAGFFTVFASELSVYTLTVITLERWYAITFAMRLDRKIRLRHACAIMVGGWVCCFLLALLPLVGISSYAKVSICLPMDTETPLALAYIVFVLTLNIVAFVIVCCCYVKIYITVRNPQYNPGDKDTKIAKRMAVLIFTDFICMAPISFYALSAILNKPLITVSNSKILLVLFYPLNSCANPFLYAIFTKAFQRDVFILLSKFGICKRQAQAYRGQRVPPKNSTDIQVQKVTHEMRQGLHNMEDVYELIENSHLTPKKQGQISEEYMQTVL
Procedure, shortened: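 TSHR-HEK293 cells were plated and held 18 h at 37C/5% CO2, then given compound plus Ro20-1724 and stimulated with TSH at 1.5 ng/mL final. After 30 min at room temperature, cAMP was detected with cAMP-d2/anti-cAMP-cryptate (1 h) by fluorescence.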

SMILES	Potency [1]	Potency [2]	Potency [3]	outcome [4]	outcome [5]	Potency [6]	Potency [7]	Potency [8]	Potency [9]	Potency [10]	Potency [11]	Potency [12]	Potency [13]	Potency [14]	Potency [15]	Potency [16]	Potency [17]	Potency [18]	outcome [19]	outcome [20]
O=c1oc2ccccc2c(O)c1C(CC(O)c1ccc(-c2ccc(Br)cc2)cc1)c1ccccc1 (stereo not given)	inactive	inactive	inactive	inactive	inactive	inactive	inactive	inactive	inactive	inactive	23 µM (active)	inactive	inactive	inactive	inactive					
CCCCCCCCOC(=O)c1ccccc1C(=O)OCCCCCCCC	inactive	inactive	inactive	inactive	inactive	inactive	inactive	inactive	inactive	inactive	inactive	inactive	inactive	inactive	inactive	inactive	inactive	inactive	inactive	inactive
C#CCOS(=O)OC1CCCCC1Oc1ccc(C(C)(C)C)cc1 (stereo not given)	inactive	6.11 µM (active)	8.64 µM (active) and 15.4 µM (active)		inactive	24.4 µM (active) and 54.5 µM (active)	21.7 µM (active) and 27.3 µM (active)	inactive	687 nM (active) and 2.17 µM (active)	inactive	5.45 µM (active) and 4.86 µM (active)	27.3 µM (active)	inactive	inactive	30.7 µM (active) and 48.6 µM (active)		inactive	5.45 µM (active)		inactive
Nc1cccnc1	inactive	inactive	inactive		inactive	inactive	inactive	inactive	inactive	inactive	inactive	inactive	inactive	inactive	inactive		inactive			inactive
NNC(N)=S	inactive	inactive	63.5 µM (active) and inactive		inactive	45 µM (active)	20.1 µM (active) and 61.1 µM (active)	inactive	8.97 µM (active) and 12.2 µM (active)	inactive	11.3 µM (active) and 30.6 µM (active)	31.8 µM (active)	12.7 µM (active)	inactive	inactive		inactive	inactive	inactive	inactive
O=C(NC(=O)c1c(F)cccc1F)Nc1ccc(Cl)cc1	inactive	inactive	inactive		inactive	inactive	inactive	inactive	inactive	inactive	inactive	inactive	inactive	inactive	inactive		inactive	inactive	inactive	inactive
C=C(C)[C@H]1Cc2c(ccc3c2O[C@@H]2COc4cc(OC)c(OC)cc4[C@@H]2C3=O)O1	0.0486 µM (active)	78 nM (active) and 54.5 nM (active) and 106 nM (active)		inactive	inactive	24.7 µM (active) and inactive	22 µM (active) and 6.11 µM (active)	inactive	19.6 nM (active) and 5.45 µM (active) and inactive			inactive	inactive		2.77 µM (active) and 96.9 nM (active) and 188 nM (active)	31 nM (active) and 19.3 nM (active) and 47.3 nM (active)	inactive	55.2 nM (active) and 38.6 nM (active) and 47.3 nM (active)	inactive	inactive
